{"source": "PubChem BioAssay AID1159580", "about": "(chemical genetic matrix, 2015)", "experiment": "chemical genetic growth profiling, strain panel (AID 1159580);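 also: tested at 20 µM; growth read once vehicle control cultures reached saturation at 30 °C; 1 = growth at the plate median or of vehicle wells; lower values mean less growth of the strain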", "details": "S. cerevisiae deletion strains, growth OD", "note": "Several values for one entry are separate records, joined by “and”; a condition that tells them apart may be missing. Equal values may be shown once. Hit rate of the full screen: of about 5,500 compounds, about 2,000 (36%) were called active. About 18% were inconclusive and are not listed. The list shows a part of the results. A number with no mark means an inactive call. Rule as the data show it: active = normalized growth mostly below about 0.91 (no sharp cut-off); inconclusive = no clear call, values can overlap the other calls; inactive = mostly above about 0.92."}
{"smiles": "NC(N)=O", "values": [{"measurement": "normalized growth", "setting": "locus YAL013W, strain DEP1, hits give low values", "result": 1.02}, {"measurement": "normalized growth", "setting": "locus YAL021C, strain ccr4, hits give low values", "result": 1.02}, {"measurement": "normalized growth", "setting": "locus YAL026C, strain drs2, hits give low values", "result": 1.01}, {"measurement": "normalized growth", "setting": "locus YAL030W, strain snc1, hits give low values", "result": 1.02}, {"measurement": "normalized growth", "setting": "locus YBL061C, strain skt5, hits give low values", "result": 1.02}, {"measurement": "normalized growth", "setting": "locus YBR009C, strain hhf1, hits give low values", "result": 0.978}, {"measurement": "normalized growth", "setting": "locus YBR021W, strain FUR4, hits give low values", "result": 0.953}, {"measurement": "normalized growth", "setting": "locus YBR023C, strain chs3, hits give low values", "result": 1.02}, {"measurement": "normalized growth", "setting": "locus YBR171W, strain sec66, hits give low values", "result": 1.03}, {"measurement": "normalized growth", "setting": "locus YBR229C, strain ROT2, hits give low values", "result": 0.989}, {"measurement": "normalized growth", "setting": "locus YBR231C, strain swc5, hits give low values", "result": 1.03}, {"measurement": "normalized growth", "setting": "locus YBR279W, strain paf1, hits give low values", "result": 1.01}, {"measurement": "normalized growth", "setting": "locus YCL011C, strain gbp2, hits give low values", "result": 0.992}, {"measurement": "normalized growth", "setting": "locus YCL016C, strain dcc1, hits give low values", "result": 0.984}, {"measurement": "normalized growth", "setting": "locus YCL029C, strain bik1, hits give low values", "result": 0.991}, {"measurement": "normalized growth", "setting": "locus YCL061C, strain MRC1, hits give low values", "result": 1.03}, {"measurement": "normalized growth", "setting": "locus YCL069W, strain vba3, hits give low values", "result": 1}, {"measurement": "normalized growth", "setting": "locus YCR088W, strain abp1, hits give low values", "result": 1.01}, {"measurement": "normalized growth", "setting": "locus YDL005C, strain med2, hits give low values", "result": 1.01}, {"measurement": "normalized growth", "setting": "locus YDL035C, strain GPR1, hits give low values", "result": 1.01}, {"measurement": "normalized growth", "setting": "locus YDL040C, strain nat1, hits give low values", "result": 1.01}, {"measurement": "normalized growth", "setting": "locus YDL074C, strain BRE1, hits give low values", "result": 1.07}, {"measurement": "normalized growth", "setting": "locus YDL101C, strain DUN1, hits give low values", "result": 1}, {"measurement": "normalized growth", "setting": "locus YDL134C, strain PPH21, hits give low values", "result": 1}, {"measurement": "normalized growth", "setting": "locus YDL185W, strain tfp1, hits give low values", "result": 0.983}, {"measurement": "normalized growth", "setting": "locus YDL192W, strain arf1, hits give low values", "result": 0.994}, {"measurement": "normalized growth", "setting": "locus YDR001C, strain nth1, hits give low values", "result": 1.02}, {"measurement": "normalized growth", "setting": "locus YDR069C, strain doa4, hits give low values", "result": 1.04}, {"measurement": "normalized growth", "setting": "locus YDR101C, strain arx1, hits give low values", "result": 0.997}, {"measurement": "normalized growth", "setting": "locus YDR137W, strain rgp1, hits give low values", "result": 1.03}, {"measurement": "normalized growth", "setting": "locus YDR150W, strain NUM1, hits give low values", "result": 1.01}, {"measurement": "normalized growth", "setting": "locus YDR159W, strain sac3, hits give low values", "result": 0.965}, {"measurement": "normalized growth", "setting": "locus YDR162C, strain NBP2, hits give low values", "result": 1.04}, {"measurement": "normalized growth", "setting": "locus YDR195W, strain ref2", "result": 1.03}, {"measurement": "normalized growth", "setting": "locus YDR297W, strain sur2, hits give low values", "result": 1.01}, {"measurement": "normalized growth", "setting": "locus YDR318W, strain mcm21, hits give low values", "result": 0.998}, {"measurement": "normalized growth", "setting": "locus YDR334W, strain swr1, hits give low values", "result": 1.01}, {"measurement": "normalized growth", "setting": "locus YDR335W, strain msn5, hits give low values", "result": 1.01}, {"measurement": "normalized growth", "setting": "locus YDR388W, hits give low values", "result": 0.985}, {"measurement": "normalized growth", "setting": "locus YDR392W, strain spt3, hits give low values", "result": 0.959}, {"measurement": "normalized growth", "setting": "locus YDR502C, strain sam2, hits give low values", "result": 0.997}, {"measurement": "normalized growth", "setting": "locus YEL003W, strain gim4, hits give low values", "result": 1.01}, {"measurement": "normalized growth", "setting": "locus YEL037C, strain rad23, hits give low values", "result": 1.01}, {"measurement": "normalized growth", "setting": "locus YEL061C, strain CIN8 (second series), hits give low values", "result": 1.01}, {"measurement": "normalized growth", "setting": "locus YEL061C, strain CIN8, hits give low values", "result": 1.05}, {"measurement": "normalized growth", "setting": "locus YER015W, strain faa2, hits give low values", "result": 1.02}, {"measurement": "normalized growth", "setting": "locus YER016W, strain bim1, hits give low values", "result": 0.984}, {"measurement": "normalized growth", "setting": "locus YER110C, hits give low values", "result": 0.989}, {"measurement": "normalized growth", "setting": "locus YER111C, strain swi4, hits give low values", "result": 1.01}, {"measurement": "normalized growth", "setting": "locus YER155C, strain BEM2 (second series), hits give low values", "result": 1.01}, {"measurement": "normalized growth", "setting": "locus YER155C, strain BEM2, hits give low values", "result": 0.988}, {"measurement": "normalized growth", "setting": "locus YER167W, strain BCK2, hits give low values", "result": 0.983}, {"measurement": "normalized growth", "setting": "locus YFR010W, strain ubp6, hits give low values", "result": 1.01}, {"measurement": "normalized growth", "setting": "locus YGL078C, strain dbp3, hits give low values", "result": 0.988}, {"measurement": "normalized growth", "setting": "locus YGL086W, strain mad1, hits give low values", "result": 0.99}, {"measurement": "normalized growth", "setting": "locus YGL167C, strain pmr1, hits give low values", "result": 1.02}, {"measurement": "normalized growth", "setting": "locus YGL173C, strain kem1, hits give low values", "result": 1.02}, {"measurement": "normalized growth", "setting": "locus YGL227W, strain vid30, hits give low values", "result": 1.02}, {"measurement": "normalized growth", "setting": "locus YGL240W, strain doc1, hits give low values", "result": 1.03}, {"measurement": "normalized growth", "setting": "locus YGL248W, strain PDE1, hits give low values", "result": 1}, {"measurement": "normalized growth", "setting": "locus YGL253W, strain hxk2, hits give low values", "result": 1.01}, {"measurement": "normalized growth", "setting": "locus YGR078C, strain PAC10, hits give low values", "result": 1.03}, {"measurement": "normalized growth", "setting": "locus YGR135W, strain pre9, hits give low values", "result": 1}, {"measurement": "normalized growth", "setting": "locus YGR229C, strain SMI1, hits give low values", "result": 1.03}, {"measurement": "normalized growth", "setting": "locus YGR252W, strain gcn5, hits give low values", "result": 0.986}, {"measurement": "normalized growth", "setting": "locus YHR013C, strain ard1, hits give low values", "result": 0.998}, {"measurement": "normalized growth", "setting": "locus YHR027C, strain rpn1, hits give low values", "result": 1.01}, {"measurement": "normalized growth", "setting": "locus YHR030C, strain SLT2, hits give low values", "result": "0.986 and 1.01"}, {"measurement": "normalized growth", "setting": "locus YHR079C, strain IRE1 (second series), hits give low values", "result": 0.991}, {"measurement": "normalized growth", "setting": "locus YHR079C, strain IRE1, hits give low values", "result": 1.01}, {"measurement": "normalized growth", "setting": "locus YHR094C, strain hxt1, hits give low values", "result": 0.996}, {"measurement": "normalized growth", "setting": "locus YHR129C, strain ARP1, hits give low values", "result": 0.998}, {"measurement": "normalized growth", "setting": "locus YHR142W, strain chs7, hits give low values", "result": 1.02}, {"measurement": "normalized growth", "setting": "locus YHR200W, strain rpn10, hits give low values", "result": 0.994}, {"measurement": "normalized growth", "setting": "locus YIL066C, strain RNR3, hits give low values", "result": 1.01}, {"measurement": "normalized growth", "setting": "locus YIL073C, strain SPO22, hits give low values", "result": 1.02}, {"measurement": "normalized growth", "setting": "locus YIL125W, strain kgd1, hits give low values", "result": 0.987}, {"measurement": "normalized growth", "setting": "locus YIR030C, strain dcg1, hits give low values", "result": 0.99}, {"measurement": "normalized growth", "setting": "locus YJL092W, strain hpr5, hits give low values", "result": 1.01}, {"measurement": "normalized growth", "setting": "locus YJL095W, strain BCK1 (second series), hits give low values", "result": 1.03}, {"measurement": "normalized growth", "setting": "locus YJL095W, strain BCK1, hits give low values", "result": "1.05 and 1.01"}, {"measurement": "normalized growth", "setting": "locus YJL115W, strain asf1, hits give low values", "result": 1.01}, {"measurement": "normalized growth", "setting": "locus YJL129C, strain trk1, hits give low values", "result": 1.03}, {"measurement": "normalized growth", "setting": "locus YJL134W, strain LCB3, hits give low values", "result": 0.99}, {"measurement": "normalized growth", "setting": "locus YJL154C, strain vps35, hits give low values", "result": 1.01}, {"measurement": "normalized growth", "setting": "locus YJL164C, strain tpk1, hits give low values", "result": 0.985}, {"measurement": "normalized growth", "setting": "locus YJL166W, strain qcr8, hits give low values", "result": 1.02}, {"measurement": "normalized growth", "setting": "locus YJL168C, strain set2, hits give low values", "result": 0.98}, {"measurement": "normalized growth", "setting": "locus YJL187C, strain SWE1 (second series), hits give low values", "result": 1}, {"measurement": "normalized growth", "setting": "locus YJL187C, strain SWE1, hits give low values", "result": 1.02}, {"measurement": "normalized growth", "setting": "locus YJR043C, strain POL32, hits give low values", "result": "1.17 [resistant] (active)"}, {"measurement": "normalized growth", "setting": "locus YJR066W, strain TOR1, hits give low values", "result": 0.951}]}
